Bioassay records deposited in PubChem BioAssay by Broad Institute.
FGF22 binding – shifts melting point of recombinant human FGF22; recombinant FGF22 thermal shift, SYPRO orange fluorescence; percent of sucrose octasulfate shift, DMSO zero; activity (Tm shift, normalised), % at 9.99 µM; 340,000 compounds, 1.5% hits; AID 651658;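 active = mean Tm shift, scaled 0 neutral to 100 positive control, at about 1.3% or above, every replicate too, limit read from the data; inconclusive = no clear call, values can overlap the other calls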
Target sequence (Q9HCT0 whole entry, looked up): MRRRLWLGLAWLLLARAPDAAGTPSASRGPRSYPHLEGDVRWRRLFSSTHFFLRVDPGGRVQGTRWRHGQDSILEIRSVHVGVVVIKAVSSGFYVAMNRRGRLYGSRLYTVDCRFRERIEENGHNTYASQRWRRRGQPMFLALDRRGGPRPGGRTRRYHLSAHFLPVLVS
MLL AF4-AF9 inh – MLL-AF4/AF9 protein interaction inhibition; P42568; AlphaScreen, biotin-AF4 peptide binding to FLAG-AF9; inhibition, % at 10 µM; 350,000 compounds, 0.47% hits; AID 651704;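 active = every replicate reaching a set inhibition limit, whatever the replicate mean, cut at about 25% in these data; inconclusive = mean inhibition reaches that limit but some replicates miss it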
RAD52 anneal inh – inhibitors of human RAD52 DNA annealing. recombinant RAD52 DNA annealing, FRET fluorescence. inhibition, % at 18.7 µM. 360,000 compounds, 0.46% hits. AID 651710;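 active = every replicate showing at least 50% inhibition; inconclusive = mean inhibition at least 50% but not in every replicate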
Target sequence (P43351 whole entry, looked up): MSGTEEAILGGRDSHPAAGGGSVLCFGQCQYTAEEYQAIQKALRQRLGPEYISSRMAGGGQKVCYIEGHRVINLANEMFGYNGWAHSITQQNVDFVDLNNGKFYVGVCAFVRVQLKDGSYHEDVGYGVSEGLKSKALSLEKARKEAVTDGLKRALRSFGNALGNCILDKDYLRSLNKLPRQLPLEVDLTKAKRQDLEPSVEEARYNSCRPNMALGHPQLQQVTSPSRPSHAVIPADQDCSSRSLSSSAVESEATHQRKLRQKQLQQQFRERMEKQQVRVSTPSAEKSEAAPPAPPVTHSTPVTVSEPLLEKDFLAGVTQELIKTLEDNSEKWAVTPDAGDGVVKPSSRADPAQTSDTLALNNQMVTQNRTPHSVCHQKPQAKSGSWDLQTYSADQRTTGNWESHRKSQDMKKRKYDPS
DENV2 CPE rescue – inhibitors of DENV2 cytopathic effect; DENV2-infected cells, cytopathic effect rescue, plate reader; CPE inhibition, % at 9.99 µM; 350,000 compounds, 1.7% hits; AID 651640; in the data active = CPE inhibition above about 20%, passing the limit was not always enough; inconclusive = no clear call, values can overlap the other calls; tested in BHK-21 cells
ERAP1 HTS inh – ERAP1 (human) enzyme inhibition; 340,000 compounds, 0.15% hits; AID 652197; inhibition, % at 10.7 µM; recombinant ERAP1, Leu-AMC fluorescence, 60 min;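 active = mean replicate inhibition of at least 30%, or all replicates individually reaching that 30% level; inactive = mean below 30% and not every replicate reaching it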
Alpha interfer – AlphaScreen signal interference counter-screen hit; 530 compounds, 45% hits; signal luminescence; AID 720494; shares compounds with MLL AF4-AF9 inh; AC50, µM (highest dose often 12 µM); cut-off not given, nearly all actives have AC50 up to about 14 µM
DNA binder FP – DNA binding artifact in RAD52 counter-screen; shares compounds with RAD52 anneal inh; Salmon sperm DNA/acridine orange FP displacement; AC50, µM; 1,000 compounds, 8% hits; AID 652128;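 active = fitted half-maximal concentration for signal loss at or below twice the highest dose tested, in every separate run, actives reach about 64 µM in these data; inconclusive = runs disagree, or flat partial signal loss, or poor fit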
A number is an active result; – = inactive; ? = inconclusive; · = no result given; ! = not active in a repeat. Only some compounds are listed: those with a hit (about 4% of all), similar ones and a draw of the others.

SMILES | FGF22 binding | MLL AF4-AF9 inh | RAD52 anneal inh | DENV2 CPE rescue | ERAP1 HTS inh | DNA binder FP | others
CCCC(=O)N1CCC2(CC1)CN(C(=O)C1CCOCC1)[C@@H](CO)c1[nH]c3cc(OC)ccc3c12 | · | – | · | – | · | ·
CN(C)c1ccc(C=c2c3ccccc3n3c2c2c([n+]3C)CCCC2)cc1 | – | 37.3 | 89.1 | – | – | 6.93µM
O=C(C[C@H]1CC[C@@H]2[C@H](COC[C@H](O)CN2C(=O)Nc2ccc(F)cc2)O1)NCCc1ccccc1 | – | – | – | – | – | ·
O=C1O[C@@H](c2ccccc2)[C@@H](c2ccccc2)N2[C@@H](c3ccc(OCCO)cc3)[C@]3(C(=O)Nc4ccc(C#CC5=CCCCC5)cc43)[C@@H](C(=O)NC[C@H](O)c3ccccc3)[C@H]12 | – | – | – | – | – | ·
Cc1[nH]c2ccccc2c1C(C#N)(C#N)C1C(=O)c2ccccc2C1=O | – | 65 | – | – | – | · | Alpha interfer=2µM
CCCN(CCC)CCCNC(=S)Nc1ccc2nc(N3CCN(CC)CC3)cc(C)c2c1 | – | – | 97.2 | – | – | –
Cc1ccc2c(c1)c1c(n2CC(O)CN2CCCCCC2)CCCC1 (stereo not drawn) | – | 35 | 81 | – | – | – | Alpha interfer=–
CCOc1ccc(NCc2cccn2-c2nnc(N3CCC(C(=O)NCCCN4CCCCC4C)CC3)s2)cc1 (stereo not drawn) | – | 47 | 80 | – | – | – | Alpha interfer=14µM
CC(=O)N1CC2(C1)[C@@H](c1ccc(-c3ccc(F)cc3)cc1)[C@H](CO)N2C(C)=O | – | – | – | – | – | ·
COc1cc(NCCCCCCN)c2ncccc2c1OC | – | 43 | 63 | – | – | – | Alpha interfer=–
C[N+](C)(C)CC(=O)N/N=C/c1c2ccccc2cc2ccccc12 | – | – | 94 | – | – | 55µM
CCCC(=O)N1CCC2(CC1)CN(Cc1ccc(Cl)cc1)[C@H](CO)c1[nH]c3cc(OC)ccc3c12 | · | – | – | – | – | ·
COC(=O)C1=C[C@@H](C(=O)OC)[C@@H]2C3=C(C(=O)C2(C)C)[C@H](c2ccccc2)[C@@H]2C(=O)N(C)C(=O)[C@@H]2[C@@H]3C1 | – | ? | – | – | – | · | Alpha interfer=–
O=C(NCc1ccc(F)cc1)[C@H]1[C@H](CO)[C@H]2Cn3c(cccc3=O)[C@@H]1N2C(=O)Cc1ccccn1 | – | – | – | ? | – | ·
C[C@@H]1CN([C@H](C)CO)C(=O)c2cc(NC(=O)c3ccccc3)ccc2O[C@@H](C)CCCCO[C@@H]1CN(C)C(=O)c1ccncc1 | – | – | – | – | – | ·
CC1CCC(C(C)C)C(OC(=O)Cn2c(-c3ccc(Br)cc3)[n+](C)c3ccccc32)C1 (stereo not drawn) | – | – | – | – | – | ·
COc1ccc(-c2cnc3c(c2)C(=O)N([C@H](C)CO)C[C@H](C)[C@H](CN(C)Cc2ccc(F)cc2)O3)cc1 | – | – | – | – | – | ·
COc1ccc2c(c1)CC1c3c(cc4c(c3-2)OCO4)CC[N+]1(C)[O-] (stereo not drawn) | – | – | 82 | – | – | ?
CCCC(=O)Nc1ccc2c(c1)C(=O)N(C)C[C@@H](OC)[C@@H](C)CN(CC1CCCC1)[C@H](C)CO2 | – | – | – | – | – | ·
Cc1ccccc1-c1cc2nc(NCCCN(C)C)n(C)c(=O)c2s1 | – | ? | – | – | – | ·
COc1cccc2sc(N(CCCN(C)C)C(=O)c3sc4ccccc4c3Cl)nc12 | – | 28 | 58 | – | – | –
CCCCCCCCCCCCOC(=O)C[N+](C)(C)C | – | – | 50 | – | – | –
CN(C)CCCNC(=S)N(CCN(C)C)Cc1cc2cc3c(cc2[nH]c1=O)OCCO3 | – | – | 84 | – | – | –
O=C(N[C@@H]1CC[C@@H](CCNC(=O)C2CC2)O[C@H]1CO)c1ccncc1 | – | – | – | – | – | ·
CCOC(=O)N1CCN(CCC(=O)Nc2ccc(Br)c(C)c2)CC1 | – | – | – | – | – | ·
SMILES | FGF22 binding | MLL AF4-AF9 inh | RAD52 anneal inh | DENV2 CPE rescue | ERAP1 HTS inh | DNA binder FP | others
CC1CCN(CCOCCOc2ccc(Cl)cc2Br)CC1 | – | – | 52 | – | – | –
CCCCCCCCCCOC(=O)Cn1c(COc2ccc(Cl)cc2)[n+](C)c2ccccc21 | – | 42 | 76 | – | 35 | –
C[C@@H](NC(=O)C[C@@H]1CC[C@H](NC(=O)Nc2ccc3c(c2)OCO3)[C@H](CO)O1)c1ccccc1 | – | – | – | – | – | ·
C=CCC1c2cccc(C(=O)O)c2C(=O)N1c1cccc(C)c1 (stereo not drawn) | – | – | – | – | – | ·
CCN1CCN(Cc2ccc(NC(=O)c3cc(NC(=O)c4cc5cccc(OC)c5o4)cc(OC)c3)cc2C(F)(F)F)CC1 | – | – | 94! | – | – | –
COc1ccc(-c2cnc3c(NC(C)=O)cc(-c4cccc(C(=O)NCCN(C)C)c4)cn23)cc1OC | – | – | 101 | – | – | –
COC(=O)c1ccccc1OC(=O)c1cccnc1 | – | – | – | – | – | ·
CN1CCN(C2Cc3ccccc3Sc3ccc(Cl)cc32)CC1 (stereo not drawn) | – | – | 54 | – | – | –
C[C@@H](O)C#Cc1cnc2c(c1)C(=O)N([C@@H](C)CO)C[C@H](C)[C@@H](CN(C)C(=O)Nc1ccc(F)cc1)O2 | – | – | – | – | – | ·
CCOC(=O)c1cc(NC(=O)N(C(C)C)C2CCCCC2)c(C)nc1C | – | – | 96 | – | – | –
CC(=O)OCn1ncc(N2CCOCC2)c(Br)c1=O | – | 42 | 94 | – | – | –
COc1ccc(NC(=O)N2CC3(C2)CN(C(=O)CN2CCOCC2)[C@@H](CO)c2[nH]c4cc(OC)ccc4c23)cc1 | – | – | – | – | – | ·
COc1ccc(-c2cc3nc(NCCCN(C)C)n(C)c(=O)c3s2)cc1OC | – | – | 84 | – | – | –
COc1cccc(CNCCc2c[nH]c3ccccc23)c1OCc1ccccc1 | – | 27 | – | – | – | · | Alpha interfer=–
COc1cccc(CSc2nnc(C(F)(F)F)n2Cc2ccc(F)cc2)c1 | – | – | – | – | – | ·
CO[C@H]1CN(C)C(=O)c2cc(NC(=O)c3ccno3)ccc2OC[C@@H](C)NC[C@@H]1C | – | – | – | – | – | ·
Cc1c(C)n(CCN(C)C)c2ccc(C(=O)OCCN(C)C)cc12 | – | – | 103 | – | – | –
O=[N+]([O-])c1cc(CN2CCCC2)ccc1Sc1ccc(Cl)cc1 | – | 34 | – | – | – | · | Alpha interfer=–
COc1ccc(-c2cc(NC=O)c3ncc(-c4cccc(C(=O)NCCN(C)C)c4)n3c2)cn1 | – | – | 81 | – | – | –
C[C@H](CO)N1C[C@H](C)[C@H](CN(C)S(=O)(=O)c2cn(C)cn2)OCCCC[C@H](C)Oc2ccc(NC(=O)Nc3ccc(C(F)(F)F)cc3)cc2C1=O | – | · | · | – | · | ·
O=C(Cc1cccnc1)N1CC(=O)N2[C@H](C1)[C@H](c1ccc(C3=CCCC3)cc1)[C@@H]2CO | · | 37 | – | 36 | – | · | Alpha interfer=–
